# Source: PubChem BioAssay AID720511 (Broad Institute, 2013)
# In all, about 350,000 compounds went through this assay and about 1,300 (0.37%) were called active. This excerpt belongs to a sample that is enriched for actives. A number with no mark means an inactive call.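 How the source made its calls: active means mean added fluorescence quench of at least 8% versus neutral control, with both replicates also reaching 8%; inconclusive means only one of the mean or replicate conditions met; inactive means mean below 8% and not both replicates reaching 8%.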
# Assay: F508del CFTR correction, initial screen, CFBE line, single point (AID 720511);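 further: cells transiently co-express mutant CFTR-F508del with the halide-sensitive YFP; corrector assay measuring rescue of mutant channel to the surface after 24 h compound exposure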
# Settings: CFBE cells, YFP halide quenching, at 7.58 µM, active compounds read high, % fluorescence drop versus neutral controls, stimulated with forskolin plus potentiator P3
row,Compound,activity (quench increase)
1,COc1ccc2c3c([nH]c2c1)[C@H](CO)N(C(=O)C1CCOCC1)CC31CN(S(C)(=O)=O)C1,-0.365%
2,CCCNC(=O)[C@@H]1[C@@H](CO)[C@@H]2Cn3c(ccc(/C=C/c4ccccc4)c3=O)[C@H]1N2CCC,3.14%
3,Cc1cccc(C(=O)NCC(=O)OCC(=O)N(C)CC(=O)Nc2ccccc2Cl)c1,16.8% (active)
4,O=C(N[C@H]1CC[C@H](CCn2cc(-c3ccccc3F)nn2)O[C@@H]1CO)c1ccc2c(c1)OCO2,-1.87%
5,CCC(=O)N1C[C@@H](C)[C@@H](OC)CN(C)C(=O)c2ccc(NC(=O)Nc3ccccc3)cc2OC[C@H]1C,-0.0305%
6,COc1ccccc1-n1ccnc1SCC(=O)NC(C)(C)C,0.912%
7,O=C(C[C@@H]1C=C[C@@H](NS(=O)(=O)c2ccccc2)[C@@H](CO)O1)NCc1ccccc1F,-1.3%
8,Cc1noc(C)c1C(=O)NCC1COc2ccccc2O1 (configuration not stated),19.3% (active)
9,COc1cc(C(=O)NCc2cc3cc(Cl)ccc3n2C)cc(OC)c1OC,2.35%
10,COc1ccc2[nH]c3c(C)c4cc[n+](C)cc4c(C)c3c2c1,12.8% (active)
11,Cc1cccc(C(=O)OCC(=O)NC(C)C2CC3CCC2C3)c1O (configuration not stated),25.6% (active)
12,C[C@@H]1CN([C@@H](C)CO)S(=O)(=O)c2ccc(C#CCN(C)C)cc2O[C@@H]1CN(C)C(=O)CC1CC1,0.474%
13,C[C@H](CO)N1C[C@H](C)[C@H](CN(C)S(=O)(=O)c2ccc(Cl)cc2)Oc2c(NS(C)(=O)=O)cccc2C1=O,1.05%
14,COc1ccc(NC(=O)N(C)C[C@H]2OCCCC[C@@H](C)Oc3ccc(NS(=O)(=O)c4ccc(F)cc4)cc3C(=O)N([C@H](C)CO)C[C@H]2C)cc1,3.43%
15,COc1ccc2c3c(n(C)c2c1)[C@H](CO)N(S(=O)(=O)c1ccc(C)cc1)CC31CN(C(=O)c2ccccn2)C1,1.98%
16,C[C@@H]1CCCCO[C@H](CN(C)C(=O)Nc2ccc3c(c2)OCO3)[C@@H](C)CN([C@@H](C)CO)C(=O)c2cc(NC(=O)CCC(F)(F)F)ccc2O1,2.41%
17,Cc1ccccc1-c1ccc2c(c1)O[C@H](CN(C)C)[C@@H](C)CN([C@H](C)CO)S2(=O)=O,0.748%
18,COc1ccc(C#Cc2ccc3c(c2)[C@]2(C(=O)N3)[C@H](C(=O)N3CCc4cc(OC)c(OC)cc4C3)[C@H]3C(=O)O[C@H](c4ccccc4)[C@H](c4ccccc4)N3[C@@H]2c2ccc(O)cc2)cc1,-2.79%
19,O=C(c1ccccc1)N1CCN(c2cc(-c3ccccc3)nc3cc(-c4cccc(Cl)c4)nn23)CC1,-2.01%
20,C[C@@H]1CCCCO[C@@H](CN(C)Cc2ccncc2)[C@H](C)CN([C@@H](C)CO)C(=O)c2cc(N(C)C)ccc2O1,-0.227%
21,O=C(c1[nH]ncc1-c1ccc(Cl)cc1)C1CO1 (configuration not stated),9.82% (active)
22,CN(C)CCNC(=O)c1ccc(Cl)c2cc3ccccc3nc12,12.3% (active)
23,C[C@@H]1CN([C@@H](C)CO)S(=O)(=O)c2ccc(C#Cc3ccc(F)cc3)cc2O[C@H]1CN(C)C(=O)c1ccccn1,9.03% (active)
24,C[C@@H]1CCCCO[C@@H](CN(C)CC2CC2)[C@@H](C)CN([C@H](C)CO)C(=O)c2cc(NC(=O)Nc3cccc4ccccc34)ccc2O1,-0.347%
25,C[C@H]1CN([C@@H](C)CO)C(=O)c2cccc(NS(=O)(=O)c3cccs3)c2O[C@H]1CN(C)Cc1ccc(C(=O)Nc2ccccc2N)cc1,0.531%
26,O=C(C[C@@H]1C=C[C@H](NC(=O)Nc2ccc3c(c2)OCO3)[C@H](CO)O1)NCc1ccccc1,4.6%

row,Compound,activity (quench increase)
1,CCCC(=O)Nc1ccc2c(c1)OC[C@H](C)N(S(=O)(=O)c1cn(C)cn1)C[C@@H](C)[C@H](OC)CN(C)C2=O,-4.43%
2,C[C@@H]1CCCCO[C@H](CN(C)C(=O)CCC(F)(F)F)[C@@H](C)CN([C@@H](C)CO)C(=O)c2cc(NC(=O)c3ccncc3)ccc2O1,2%
3,COc1cccc(S(=O)(=O)N[C@H]2C=C[C@@H](CC(=O)NCc3ccc(F)cc3)O[C@@H]2CO)c1,-1.9%
4,COc1cc(/C=N/NC(=O)c2cc(-c3ccccc3C)nc3ccccc23)cc(OC)c1O,-3.23%
5,C[C@H](CO)N1C[C@H](C)[C@H](CN(C)C(=O)c2cccnc2)Oc2ncc(C3=CCCC3)cc2C1=O,-0.608%
6,COc1ccc(OC)c(/C(C)=N\NC(=O)c2cc3cc(Cl)ccc3n2C)c1,14.1% (active)
7,COc1cccc(-c2ccc3c(c2)O[C@@H](CN(C)Cc2ccncc2)[C@H](C)CN([C@H](C)CO)S3(=O)=O)c1,3.64%
8,COc1ccc(-c2c(C)cc3oc(=O)cc(-c4ccccc4)c3c2C)cc1F,3.75%
9,O=C1Nc2ccccc2C1=NN=Cc1ccco1,-2.93%
10,COc1ccc(-c2cc(C(=O)N/N=C/c3cccnc3)c3ccccc3n2)c(OC)c1,-13%
11,CCCN(C)C[C@@H]1Oc2ncc(-c3ccccc3F)cc2C(=O)N([C@@H](C)CO)C[C@@H]1C,-1.56%
12,Cc1cccc(N(C)C(=O)c2cc3c(=O)[nH]c4ccc(C)cc4c3s2)c1,15.5% (active)
13,COc1ccc(-c2cn(CC[C@@H]3CC[C@@H](NS(=O)(=O)c4ccccc4C)[C@H](CO)O3)nn2)cc1,2.94%
14,O=C(C1CCC1)N1CC(=O)N2[C@H](C1)[C@@H](c1ccc(-c3ccccc3F)cc1)[C@@H]2CO,1.31%
15,COc1cccc(-c2ccc3c(c2)[C@H]2[C@H](CCN2C(=O)c2ccc(F)cc2)[C@@H](CO)N3)c1,1.42%
16,O=C(C[C@H]1C[C@@H]2c3cc(NC(=O)c4ccc5c(c4)OCO5)ccc3O[C@@H]2[C@@H](CO)O1)NCCN1CCCCC1,0.031%
17,CCOC(=O)c1c(NC(=O)C2CC=CCC2C(=O)O)sc(C)c1CC (configuration not stated),0.585%
18,CC[N+]1(CC)CC2=Cc3ccccc3CC2C1 (configuration not stated),13.8% (active)
19,O=C(C[C@H]1CC[C@H]2[C@@H](COC[C@@H](O)CN2C(=O)c2ccc3c(c2)OCO3)O1)NC1Cc2ccccc2C1,3.06%
20,C#Cc1cc(N2CCN(C(=O)c3ccoc3)CC2)n2nc(-c3cccc(Cl)c3)cc2n1,8.96% (active)
21,C[C@H](CO)N1C[C@H](C)[C@@H](CN(C)S(=O)(=O)c2ccccc2)Oc2ncc(-c3ccncc3)cc2C1=O,0.7%
22,NS(=O)(=O)c1ccc(CNC(=O)c2cnccn2)cc1,3.51%
23,O=C(NCC1COc2ccccc2O1)C1(c2ccccc2)CCCC1 (configuration not stated),1.14%
24,Cc1cc(-c2ccc(C)c(S(=O)(=O)NCCCN(Cc3ccccc3)C(C)C)c2)on1,0.63%
25,CCOc1ccc(NC(=O)c2ccc(NC(=O)COC(=O)c3ccc(NC(=O)CC#N)cc3)cc2)cc1,-1.21%
26,COc1cc(OC)c2c(-c3cccc(-c4cccc(N)c4)c3)cc(=O)oc2c1,8.2% (active)
